The source of these data is PubChem BioAssay.

The target of assay [1] is 6-phosphogluconate dehydrogenase, decarboxylating (Homo sapiens) (UniProt P52209). Kind of assay: 6PGD enzyme inhibitors, primary screen, biochemical, human, recombinant enzyme, NADPH absorbance (AID 1159550;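 active = at least 20% inhibition of 6-phosphogluconate dehydrogenase activity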). Conditions: recombinant 6PGD, NADPH absorbance 341 nm; at 10 µM; stronger effect = higher value.
The nature of assay [2]: differential killing of epithelial or mesenchymal cells, primary screen, imaging, PC-3E GFP, TEM4-18 mCherry, co-culture (AID 1345086;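 active = compounds killing one labelled cell type while sparing the other, by normalised counts and ratio limits, not self-fluorescent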;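 for all read-outs here: cells exposed to compound for 72 h before imaging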;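 for red/green cell ratio (normalised): normalised mesenchymal count divided by normalised epithelial count so high means epithelial killing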). Conditions: imaging cell counts, at 1 µM; for red/green cell ratio (normalised): actives lie on both sides, counts scaled to control wells, 1 = unselective.
Assay [3] in a line: sensitizers of A549 cells to miR-34 induction, primary screen, imaging, A549 dox-inducible miR-34, nuclei and caspase counts (AID 1347080). Conditions: A549 miR-34 inducible, Hoechst nuclei count, 48 h.
Assay [4] in a line: polyglutamine-triggered caspase-3 activation inhibitors, cell-based (AID 1583). Conditions: polyglutamine-induced caspase-3 activation, cell assay; stronger effect = higher value;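 tested at 10 µM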.
Assay [5] is described as follows: suppressors of polyQ aggregation in yeast, 75Q-TubU reporter (AID 1593). Conditions: Yeast 75Q polyglutamine aggregation reporter.
Assay [6] can be described thus: rescue of polyQ-huntingtin neuronal dysfunction in worms, whole organism, C. elegans mechanosensory neurons, N-terminal huntingtin (AID 1599). Conditions: touch response, stronger effect = higher value.
The nature of assay [7]: inhibitors of mitochondrial cytochrome c release, biochemical, purified mitochondria (AID 1603).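 Note: mouse liver mitochondria challenged with calcium chloride; signal normalized to the plate average as 100%.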 Conditions: stronger effect = lower value.
Assay [8] can be described thus: inhibitors of polyQ protein aggregation (AID 1604). Conditions: polyglutamine-induced protein aggregation inhibition assay; stronger effect = higher value; tested at 2.5 µM.
Assay [9] is described as follows: enhancers of glutamate uptake in motor neurons, MN-1 cell line (AID 1612).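 Note: tested at 1 µM final; 0% = mean of DMSO vehicle wells on each plate; positive means more glutamate uptake than control and negative means less.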 Conditions: MN-1 motor neuron cells, stronger effect = higher value.
Assay [10] can be described thus: suppressors of polyglutamine aggregation in yeast, 75Q-TubH (AID 1616). Conditions: S. cerevisiae 75Q-TubH polyglutamine aggregation suppression; stronger effect = higher value.
The nature of assay [11]: hESC survival regulators, cell-based (AID 493140; call rule not given here;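 note: cells exposed to compounds for four days before counting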). Conditions: human embryonic stem cell survival screen; stronger effect = higher value.
Assay [12] is described as follows: liver-stage malaria parasite growth inhibition, primary screen, cell-based, HepG2, luciferase luminescence, HepG2 viability (AID 624349; in the data active = parasite load remaining mostly below about 12%, no sharp cut-off; inactive = mostly above about 10%;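 note: 100% = mean of DMSO negative control wells on the same plate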). Conditions: P. berghei liver stage in HepG2, luciferase luminescence, concentration not given here; parasite load remaining: stronger effect = lower value; viability: measured here: HepG2 viability without parasites.
Assay [13] can be described thus: SU-DIPG-VI glioma cell viability, MIPE4.0 library, CellTiter-Glo luminescence, qHTS (AID 1347066; cut-off not given, nearly all actives have AC50 up to about 30 µM;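 note: cells exposed to compound for 48 hours before readout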). Conditions: CellTiter-Glo ATP luminescence. (Cellular ATP, detected with luciferase, serves as a proxy for viable cell number.)
Assay [14] is described as follows: survival rescue of mitochondrial mutant cells in low glucose, primary screen, MELAS cybrids, Rieske KO mouse fibroblasts, CellTiter-Glo (AID 1508586;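 active = mean z-score across replicates of 1.96 or higher in either the MELAS or the Rieske mutant cell line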;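 note: z relative to plate mean and SD of compound and empty wells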).
The target of assay [15] is Mitogen-activated protein kinase 7 (Homo sapiens) (UniProt Q13164). Kind of assay: ERK5 transactivation activators in reporter cells, primary screen, cell-based, HTS (AID 1508626;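 active = luciferase signal above three times the same-plate solvent-only control wells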;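 note: luciferase driven by Gal4-ERK5 fusion binding five Gal4 sites before minimal TATA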). Conditions: HeLa Gal4-ERK5 transactivation, 18 h, at 5 µM, stronger effect = higher value.
A short description of assay [16]: viability rescue of complex I mutant cybrids, primary screen, cell-based, galactose medium, ATP luminescence (AID 1645843;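 active = z-score of at least 1.8 in each of two replicates, scored against plate mean and spread of sample wells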;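 note: positive z means more ATP and so rescue of galactose-driven cybrid death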). Conditions: complex I mutant cybrid cells, 72 h, stronger effect = higher value.
The mark [17] stands for this setting: measured here: epithelial PC-3E GFP cell survival.
Where [18] appears, read: measured here: mesenchymal TEM4-18 mCherry cell survival.
Setting [19] is: stronger effect = lower value, cell number ratio, induced over uninduced.
Setting [20] is: measured here: relative caspase fold change +Dox/-Dox.
Where [21] appears, read: measured here: total cells with miR-34 induction, stronger effect = lower value.
The mark [22] stands for this setting: measured here: total cells without miR-34 induction.
Where [23] appears, read: MELAS cybrid survival, CellTiter-Glo 48 h, stronger effect = higher value.
Setting [24] is: Rieske KO mouse fibroblast survival, CellTiter-Glo 72 h.

The inhibition is the drop in the measured response relative to a control, in per cent. A word on the viability: it is a per cent measure of how many cells are alive, often set against a control.

“And” between values parts separate entries of the source, which are not always exact repeats. Equal values may be shown once. Results filed as inconclusive are left out. For part of these data: Measured potencies and affinities stand elsewhere. The source made the active and inactive calls.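 Rule for the calls, unless noted: active = compounds whose cell count with miR-34 switched on is under 0.7 times the count with it off; inactive = the rest.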 Peptide text beside a SMILES is read from it.

Chain of 6-phosphogluconate dehydrogenase, decarboxylating (Homo sapiens) (P52209 whole entry, looked up): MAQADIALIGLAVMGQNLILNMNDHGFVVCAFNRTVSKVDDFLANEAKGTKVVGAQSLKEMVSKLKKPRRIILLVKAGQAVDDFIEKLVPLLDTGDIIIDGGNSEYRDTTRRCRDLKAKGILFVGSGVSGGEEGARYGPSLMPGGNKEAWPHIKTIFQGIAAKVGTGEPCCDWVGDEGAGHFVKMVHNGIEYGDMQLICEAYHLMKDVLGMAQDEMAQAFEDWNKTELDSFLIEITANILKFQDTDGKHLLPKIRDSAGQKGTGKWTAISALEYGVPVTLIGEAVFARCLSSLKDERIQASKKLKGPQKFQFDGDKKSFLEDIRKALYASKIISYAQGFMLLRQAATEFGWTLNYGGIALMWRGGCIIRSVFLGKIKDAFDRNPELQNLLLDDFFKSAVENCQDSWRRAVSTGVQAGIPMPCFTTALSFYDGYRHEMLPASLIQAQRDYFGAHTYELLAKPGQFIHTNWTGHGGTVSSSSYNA
Chain of Mitogen-activated protein kinase 7 (Homo sapiens) (Q13164 whole entry, looked up, the tested form may be a part): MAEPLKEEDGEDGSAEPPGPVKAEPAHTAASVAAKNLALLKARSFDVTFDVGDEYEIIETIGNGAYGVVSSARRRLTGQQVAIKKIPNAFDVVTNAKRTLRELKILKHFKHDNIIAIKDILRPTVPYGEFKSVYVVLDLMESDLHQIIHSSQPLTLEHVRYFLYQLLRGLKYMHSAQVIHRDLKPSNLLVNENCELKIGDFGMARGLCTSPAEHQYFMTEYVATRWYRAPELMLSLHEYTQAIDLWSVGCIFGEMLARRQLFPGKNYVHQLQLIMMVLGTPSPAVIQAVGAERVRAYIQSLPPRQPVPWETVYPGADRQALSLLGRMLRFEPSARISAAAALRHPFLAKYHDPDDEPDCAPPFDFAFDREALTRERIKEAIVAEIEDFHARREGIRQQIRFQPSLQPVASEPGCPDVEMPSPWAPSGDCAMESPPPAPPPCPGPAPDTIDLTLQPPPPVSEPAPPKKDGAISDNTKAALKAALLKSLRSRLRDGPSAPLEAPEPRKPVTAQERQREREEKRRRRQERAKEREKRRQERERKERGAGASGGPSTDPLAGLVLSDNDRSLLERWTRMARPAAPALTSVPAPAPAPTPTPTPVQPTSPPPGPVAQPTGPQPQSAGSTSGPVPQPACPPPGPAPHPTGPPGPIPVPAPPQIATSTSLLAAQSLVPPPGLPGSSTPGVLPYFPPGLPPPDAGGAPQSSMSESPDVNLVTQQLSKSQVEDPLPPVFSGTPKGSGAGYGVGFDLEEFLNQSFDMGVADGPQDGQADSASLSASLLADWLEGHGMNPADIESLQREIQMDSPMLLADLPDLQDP

For the molecule `CC(=O)[C@@]1(O)CCC2C3CCC4=CC(=O)CC[C@]4(C)C3CC[C@@]21C` (stereo partly specified), the inhibition in [1] is 7.07% (inactive). For the same molecule, the red/green cell ratio (normalised) in assay [2] is 0.98 (inactive). Moreover, the normalised cell number in assay [2] (setting [17]) is 0.94; in [2] (setting [18]), 0.92. For the same molecule, the values for the fold change in [3] (setting [19]) and in assay [3] (setting [20]) were 0.883 (inactive) and 0.857, respectively. The cell count in [3] (setting [21]) amounted to 7810; in [3] (setting [22]) it was 8840.
`O=c1cc(-c2ccccc2)oc2cc(O)cc(O)c12`: the inhibition was 16.7% in assay [4] and 13.6% (inactive) in assay [1]. Besides, the score in assay [5] is -0.45. Further, the rescue above control in assay [6] was 1.21. Further, in [7], the cytochrome c release ratio is 0.64. This molecule also gave an inhibition of aggregation in assay [8] of 83.3%. For the same molecule, the glutamate uptake change in [9] is -33.9%. Besides, the aggregation suppression score in assay [10] stood at 0.573. For the same molecule, in assay [11], the survival is 11.8 (inactive). Further, the parasite load remaining in assay [12] is 112% (inactive) and 75% (inactive). Moreover, in assay [12], the viability was 98.1% and 69.3%. The red/green cell ratio (normalised) in [2] is 0.89 (inactive). For the same molecule, the results for the normalised cell number in assay [2] (setting [17]) and in assay [2] (setting [18]) were 1.21 and 1.08, respectively. In [13], the call was inactive. For the same molecule, the fold change was 0.807 (inactive) and 0.948 (inactive) in assay [3] (setting [19]); 1.38 and 0.939 in assay [3] (setting [20]). The cell count was 5370 and 8220 in [3] (setting [21]); 6660 and 8680 in [3] (setting [22]). Besides, the z-score is -0.289 (inactive) in assay [14] (setting [23]) and 0.583 in assay [14] (setting [24]). Besides, in [15], the luciferase signal was 136 AU (inactive).
In the case of `Cc1cc(O)c2c(c1)C(=O)c1cc(O)cc(O)c1C2=O`, the inhibition in [1] is 2.17% (inactive). The red/green cell ratio (normalised) in assay [2] was 1.05 (inactive). Besides, the figures for the normalised cell number in assay [2] (setting [17]) and in [2] (setting [18]) were 1.08 and 1.13, respectively. The molecule was classed as inactive in [13]. The fold change was 1.01 (inactive) and 0.837 (inactive) in assay [3] (setting [19]); 1.12 and 1.08 in assay [3] (setting [20]). Further, the cell count in [3] (setting [21]) is 8200 and 6790; in assay [3] (setting [22]) it was 8110. Further, the z-score in [14] (setting [23]) is -0.41 (inactive); in [14] (setting [24]), 0.119; in assay [16], 0.08 (inactive).
For the molecule `c1ccc2c(Cc3c[nH]c4ccccc34)c[nH]c2c1`, the survival in [11] is 89.8 (inactive). Also, in [1], the inhibition is 2.37% (inactive). Besides, the red/green cell ratio (normalised) in assay [2] was 0.91 (inactive). Moreover, the results for the normalised cell number in assay [2] (setting [17]) and in assay [2] (setting [18]) were 1.11 and 1.01, respectively. The molecule was classed as inactive in [13]. In addition, the fold change in assay [3] (setting [19]) was 0.926 (inactive); in [3] (setting [20]), 0.966. Also, the cell count was determined as 4780 in assay [3] (setting [21]) and 5160 in assay [3] (setting [22]).
Take `CC(=O)N[C@@H](CC(=O)O)C(=O)N[C@@H](CCC(=O)O)C(=O)O` (Ac-Asp-Glu-OH): the figures for the inhibition in assay [4] and in [1] were 12.9% and -7.58% (inactive), respectively. This molecule also gave a score in assay [5] of 1.12. In assay [6], this molecule registered a rescue above control of 7.68. Also, the cytochrome c release ratio in [7] came to 1.15. In addition, in assay [8], the inhibition of aggregation came to 1.96%. Also, the glutamate uptake change in assay [9] amounted to 0%. For the same molecule, the aggregation suppression score in [10] was found to be 1.06. In assay [11], the survival was 16.7 (inactive). Besides, the red/green cell ratio (normalised) in [2] was 0.86 (inactive). The normalised cell number in [2] (setting [17]) came to 1.17; in assay [2] (setting [18]), 1.01. In addition, the fold change is 0.963 (inactive) in assay [3] (setting [19]) and 0.542 in assay [3] (setting [20]). Besides, the results for the cell count in assay [3] (setting [21]) and in [3] (setting [22]) were 8810 and 9150, respectively. In assay [16], the z-score was -0.67 (inactive).
As to `COc1cc(O)c2c(c1)C(=O)c1cc(C)cc(O)c1C2=O`, the inhibition in assay [1] is 36.5% (active). Besides, in [2], the red/green cell ratio (normalised) was 1 (inactive). The normalised cell number in assay [2] (setting [17]) was 1; in assay [2] (setting [18]), 1.01. Besides, in assay [13], the result was inactive. Moreover, the values for the fold change in assay [3] (setting [19]) and in assay [3] (setting [20]) were 0.975 (inactive) and 0.792, respectively. The cell count in assay [3] (setting [21]) is 9920; in assay [3] (setting [22]), 10200. The z-score is -0.364 (inactive) in [14] (setting [23]) and 0.659 in assay [14] (setting [24]). In addition, the luciferase signal in [15] is 212 AU (inactive).
